This is a sample that favours compounds with a hit; in the whole collection about 1.2% have one here.
GLA inh pH 4.5 – inhibitors of human alpha-galactosidase A at pH 4.5; activity change, negative = inhibition, % at 105 µM; 230,000 tested, under 10 active; purified enzyme, 4-MU-alpha-Gal fluorescence, pH 4.5; P06280;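 further: 0% = full activity with enzyme and -100% = basal without enzyme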
Target sequence (P06280 whole entry, looked up): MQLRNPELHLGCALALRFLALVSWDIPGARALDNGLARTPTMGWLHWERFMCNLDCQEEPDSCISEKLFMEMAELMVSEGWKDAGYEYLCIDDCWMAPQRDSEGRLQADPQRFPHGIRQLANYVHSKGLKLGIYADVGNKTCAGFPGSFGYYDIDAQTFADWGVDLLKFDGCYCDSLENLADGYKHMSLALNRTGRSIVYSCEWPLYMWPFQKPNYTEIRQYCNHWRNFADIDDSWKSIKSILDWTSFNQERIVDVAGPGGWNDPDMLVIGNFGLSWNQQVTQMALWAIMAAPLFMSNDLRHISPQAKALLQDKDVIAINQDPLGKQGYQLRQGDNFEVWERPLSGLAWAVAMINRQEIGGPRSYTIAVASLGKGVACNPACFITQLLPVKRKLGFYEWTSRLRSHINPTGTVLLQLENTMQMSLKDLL
ERK EGF inh – blocks ERK signaling stimulated by EGF | AID 1454 | HEK293-V1b, EGF-stimulated phospho-ERK AlphaScreen | 0.41% of 130,000 active | Potency, µM (top dose mostly 11.5 µM), for inactives: at the top dose activity change, negative = inhibition, usual class: inhibitors;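 further: potency means the concentration at half of the fitted maximal effect; plate controls were stimulated vehicle wells for no effect and unstimulated vehicle basal for full effect; nearly all actives have a fitted effect of over 55% in size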
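Cell line HEK293 (stable V1b), low serum overnight. Pretreatment: compound 30 min, 37C. EGF 25 nM, 5 min. Detection: SureFire AlphaScreen, 5 h RT. AC50 via standard Hill equation.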
HTT aggregate – inhibitors of mutant huntingtin aggregate formation in PC12 cells; PC12 HttQ103-GFP aggregates, Acumen cytometry, 40 h; Potency, µM (doses to about 46.1 µM), inactives show at the top dose activity change, negative = inhibition, actives largely listed as inhibitors; 1.1% of 220,000 active; AID 1688; further: potency means the concentration at half of the fitted maximal effect; on the % scale 0 is the no-effect control and ±100 the full control effect; nearly all actives have a fitted effect of over 60% in size
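Ecdysone-promoter PC12 model expressing HTT exon 1 Q103 fused to GFP, induced by tebufenozide at 100 nM final. Compounds titrated; aggregates sized 1–25 µm scored on a 488 nm laser cytometer.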
aGal spleen mod – inhibitors or activators of human alpha-galactosidase in spleen homogenate; 0.008% of 240,000 active; AID 2107; Potency, µM (series often up to 80 µM), for inactives: at the top dose activity change, negative = inhibition, actives largely listed as inhibitors; P06280; human spleen homogenate, 4MU-alpha-Gal fluorescence, 40 min;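 further: potency means the concentration at half of the fitted maximal effect; 0% = enzyme with vehicle and -100% = no enzyme basal signal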
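Spleen homogenate 1 ug + cpd (titration) + 4-MU-alpha-D-galactopyranoside 1 mM; 37C 40 min; 50 mM citrate/phosphate pH 5.0, 0.01% Tween-20; stop pH 10; fluorescence 365/440; AC50 via Hill.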
HTT cytoprotect – cytoprotection in Huntington HTT-Q103 PC12 cell model. PC12 HTT-Q103 induced, cytoprotection, ATP luminescence, 40 h. Potency, µM (highest dose often 56.4 µM), for the others: cytoprotection (ATP increase), hits mostly activators. 0.14% of 230,000 active; further: potency means the concentration at half of the fitted maximal effect; % of control where 0% means no effect; nearly all actives have a fitted effect of over 45% in size
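Cells were plated at 1500 per well in phenol red-free DMEM with 5% equine and 5% calf serum. Tebufenozide (100 nM final) and compounds were added, then ATPlite reagent, and luminescence was read.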
Starred values were filed as active, the others as inactive; ? = inconclusive; nt = no result given; ! = not confirmed by another sample; [ ] = remark or other dose. The call rests on the fitted dose curve; in most records, active means well fitted curve in the direction sought with a large enough effect; inconclusive means small, poorly fitted or top-dose-only effect, or another doubt; inactive means no such curve, though single readings can be large; an effect the other way counts as inactive or inconclusive.

SMILES	GLA inh pH 4.5	ERK EGF inh	HTT aggregate	aGal spleen mod	HTT cytoprotect
CCC(C)C1=CC(=Nc2c(C)n(C)n(-c3ccccc3)c2=O)C=C(C(C)CC)C1=O (centres undefined)	-4	16µM*	-17%	-8%	-34%
COCCn1c(=O)c(-c2cccs2)nc2cnc(N3CCNCC3)nc21	nt	nt	nt	?	-31%
CCN(c1cccc(C)c1)S(=O)(=O)c1ccc2c3c(cccc13)C(=O)N2	-16	2%	?	1%	-15%[1.9 µM]
COc1ccc(-n2c(C)cc(C(=O)CN3C(=O)NC4(CCCc5sccc54)C3=O)c2C)cc1 (centres undefined)	-19	-1%	?	-8%	?
C#C[C@@]1(O)CC[C@H]2[C@H]3CCC4=Cc5oncc5C[C@]4(C)[C@@H]3CC[C@@]21C	nt	nt	nt	nt	20%[1.9 µM]
C=CCNCC(=O)N1N=C(c2ccc3ccccc3c2)CC1c1ccc(OC)cc1 (centres undefined)	-10	-11%	13µM*	-1%	-2%[10 µM]
CC[C@H](C)[C@H](NC(=O)[C@H](CO)NC(=O)[C@H](C)NC(=O)[C@H](C)NC(=O)[C@H](CCC(N)=O)NC(=O)[C@H](CCCCN)NC(=O)[C@H](CCCN=C(N)N)NC(=O)[C@@H](N)CS)C(=O)N[C@@H](CCCCN)C(=O)N[C@H](C(=O)N[C@@H](C)C(=O)N[C@H](C(=O)N[C@@H](CO)C(=O)O)C(C)C)C(C)C	nt	nt	nt	19%	nt
CC1CC(C)CN(S(=O)(=O)c2ccc(C(=O)Nc3nnc(-c4cccs4)o3)cc2)C1 (centres undefined)	-3	nt	7.9µM*	-6%	-71%
CCCCCCCCCCC(CO)CCCCCCCC (centres undefined)	nt	nt	14%	nt	3%
O=C(Sc1cccc2cccnc12)c1ccc(F)cc1	6	-5%	10µM*	-7%	19%[10 µM]
COc1cccc(-c2cncnc2NCCc2c[nH]c3ccc(OC)cc23)c1	nt	nt	nt	16%	3.2µM*
O=C1CN(C(=O)Cn2ncc(Cl)c(Cl)c2=O)c2ccccc2N1	1	3%	11µM*	10%	-159%
COc1ccc(C(=O)Oc2cccc(Nc3ncnc4ccccc34)c2)cc1OC	-8	25µM*	?	4%	nt
CCN(c1cccc(C)c1)c1ncnc2nc[nH]c12	4	nt	8.9µM*	-2%	0%[10 µM]
CC[C@H](C)[C@H](NC(=O)[C@H](CCC(=O)O)NC(=O)[C@@H](N)CO)C(=O)N[C@@H](CCC(N)=O)C(=O)N[C@@H](CC(C)C)C(=O)N[C@@H](CCSC)C(=O)N[C@@H](Cc1cnc[nH]1)C(=O)N[C@@H](CC(N)=O)C(=O)N[C@@H](CC(C)C)C(=O)NCC(=O)N[C@@H](CCCCN)C(=O)N[C@@H](Cc1cnc[nH]1)C(=O)N[C@@H](CC(C)C)C(=O)N[C@@H](CC(N)=O)C(=O)N[C@@H](CO)C(=O)N[C@@H](CCSC)C(=O)N[C@@H](CCC(=O)O)C(=O)N[C@@H](CCCNC(=N)N)C(=O)N[C@H](C(=O)N[C@@H](CCC(=O)O)C(=O)N[C@@H](Cc1c[nH]c2ccccc12)C(=O)N[C@@H](CC(C)C)C(=O)N[C@@H](CCCNC(=N)N)C(=O)N[C@@H](CCCCN)C(=O)N[C@@H](CCCCN)C(=O)N[C@@H](CC(C)C)C(=O)N[C@@H](CCC(N)=O)C(=O)N[C@@H](CC(=O)O)C(=O)N[C@H](C(=O)N[C@@H](Cc1cnc[nH]1)C(=O)N[C@@H](CC(N)=O)C(=O)N[C@@H](Cc1ccccc1)C(=O)O)C(C)C)C(C)C	nt	nt	nt	3%	nt
COc1ccc(-c2cc(=S)ss2)cc1	nt	nt	12%	nt	-10%
C=C1c2ccccc2O[C@H](C(=O)OCC)C1OC (mixture of isomers)	-6	nt	nt	3%[119 µM]	-22%[96.6 µM]
O=[N+]([O-])c1ccc(-c2nc(C(Cl)Cl)c3ccccc3n2)cc1	4	-8%[57.5 µM]	1.8µM*	5%	-86%[10 µM]
CCN(CC)CCC(c1ccc(N(C)C)cc1)c1c(OC)cc(OC)c2c1OC(=O)CC2c1ccc(N(C)C)cc1 (centres undefined)	nt	nt	nt	-6%	nt
CN(C)c1ccc(C2(c3ccc(N(C)C)cc3)OC(=O)c3cc(N(C)C)ccc32)cc1	nt	nt	nt	4%	7%
Oc1ccc(O)cc1	-7	3%	-13%	1%	32µM*!
O=C1c2ccccc2C(=O)C12OC2c1ccc(Cl)cc1 (centres undefined)	5	-8%	32µM*	0%	0%[10 µM]
CC(=O)O[C@@H]1CC[C@@]2(C)[C@H](C1)[C@H](OC(C)=O)C[C@@H]1[C@@H]2C[C@H]2[C@@H]3CN4C[C@H](C)CC[C@H]4[C@H](C)[C@H]3CC[C@@]12O	nt	nt	nt	-27%	nt
CN(C)CCOC(c1ccc(Cl)cc1)c1ccccn1 (centres undefined)	-1	18%	1%	5%	-241%
CCOC(=O)[C@]1(C(NC(=O)OC)c2ccco2)CCCC1=O (some centres undefined)	nt	nt	nt	7%[17.5 µM]	?
SMILES	GLA inh pH 4.5	ERK EGF inh	HTT aggregate	aGal spleen mod	HTT cytoprotect
O=C(NC(c1ccccc1)c1ccccn1)c1cccc([N+](=O)[O-])c1 (centres undefined)	7	11%	6%	1%	-15%
C=COC(=O)/C=C/C	nt	nt	nt	-1%	nt
Cn1c(=O)c2c(nc(NCc3ccco3)n2CCc2ccccc2)n(C)c1=O	-8	nt	13µM*	-6%	-21%
Cc1ccc(C(=O)c2cc3ccccc3o2)cc1[N+](=O)[O-]	9	22µM*	-16%	1%	-10%
CN(Cc1ccccc1)c1nc(CN2CCOCC2)nc2scc(-c3ccccc3)c12	-5	-5%	-26%	3%	3%[10 µM]
CC(C)[C@H](NC(=O)c1ccccc1)C(=O)OCc1nc2scc(-c3ccccc3)c2c(=O)[nH]1	5	35µM*	-25%	9%	-14%[10 µM]
COc1ccccc1C1CC(=O)Oc2cc3c(cc21)OCO3 (centres undefined)	-9	nt	nt	0%[119 µM]	-21%
Cn1c(=O)oc2cc(S(=O)(=O)Nc3ccc4c(c3)OCCO4)ccc21	4	nt	35µM*	5%	-9%
O=C(c1ccc(CSc2nc3ccncc3[nH]2)cc1)N1CCCCCC1	-10	-6%[57.5 µM]	-1%[9.22 µM]	-6%	-78%[10 µM]
CCOC(=O)O[C@]1(C(=O)COC(=O)CC)CC[C@@H]2[C@@H]3CCC4=CC(=O)C=C[C@@]4(C)[C@H]3[C@H](O)C[C@]21C	3	-15%[25.7 µM]	14%[20.6 µM]	-1%[29.1 µM]	-8%[40.3 µM]
CC(=O)N[C@@H](CC(C)C)C(=O)N[C@@H](CCCNC(=N)N)C(=O)N[C@@H](Cc1cnc[nH]1)C(=O)N[C@@H](Cc1ccc(O)cc1)C(=O)N[C@@H](CC(C)C)C(=O)N[C@@H](CC(N)=O)C(=O)N[C@@H](CC(C)C)C(=O)N[C@@H](CC(C)C)C(=O)N[C@H](C(=O)N[C@@H](CCCNC(=N)N)C(=O)N[C@@H](CCC(N)=O)C(=O)N[C@@H](CCCNC(=N)N)C(=O)N[C@@H](Cc1ccc(O)cc1)C(N)=O)[C@@H](C)O	nt	nt	nt	5%	nt
CC(C)CC1OC(=O)C2=CCCCC21 (centres undefined)	nt	nt	nt	-10%	nt
COc1ccc2cc(CN(CC3CCCO3)S(=O)(=O)c3ccc(C(C)=O)cc3)c(=O)[nH]c2c1 (centres undefined)	4	nt	22%	-6%	23%
CCN(CC)S(=O)(=O)c1ccc2c3c(cccc13)C(=O)N2	5	nt	1.6µM*	8%	-5%
OC(COC(c1ccc(Cl)cc1)c1ccc(Cl)cc1)CN1CCN(c2ccccn2)CC1 (centres undefined)	-10	4%	32µM*	-2%	17%[10 µM]
O=C(NC1CCS(=O)(=O)C1)/C(=C\c1ccco1)NC(=O)c1ccccc1 (centres undefined)	0	0%[57.5 µM]	-12%[9.22 µM]	0%	-4%[10 µM]
CCOC(=O)Cc1csc(NC(=O)/C=C/c2ccc(Br)o2)n1	2	35µM*	-8%[9.22 µM]	4%	-26%[10 µM]
Cc1cc(NC(=O)c2ccccc2NS(=O)(=O)c2c(C)c(C)cc(C)c2C)no1	12	nt	-7%	3%	-20%
COc1ccc(-n2cnnc2SCC(=O)N2CCN(c3ccccc3)CC2)cc1	-6	nt	14%	-1%	-15%
Cn1c2c(c(=O)n(C)c1=O)[C@@]1(C(=O)Nc3ccccc31)C(C#N)=C(N)O2	5	nt	13µM*	4%	3%[10 µM]
COc1cc2c3nnc(-c4ccccc4)c-3cn(Cc3ccccc3F)c2cc1OC	6	-1%	8%	-4%	-2%[10 µM]
Cn1c(=O)c2c(SCC(=O)N3CCC(Cc4ccccc4)CC3)nc(C3CC3)nc2n(C)c1=O	nt	nt	nt	nt	4%
Cc1cccc(-n2ncc3c(N4CC(C)CC(C)C4)ncnc32)c1 (centres undefined)	-4	nt	22µM*	-3%	-98%
